S1P4 ag: human S1P4 receptor agonism. actives 0.35% (n = 220,000). O95977. S1P4-expressing cell line, agonist reporter assay. activation, % at 4.98 µM; in the data active = activation above about 11%;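 note: 0% = DMSO vehicle and 100% = reference agonist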
Target sequence (O95977 whole entry, looked up): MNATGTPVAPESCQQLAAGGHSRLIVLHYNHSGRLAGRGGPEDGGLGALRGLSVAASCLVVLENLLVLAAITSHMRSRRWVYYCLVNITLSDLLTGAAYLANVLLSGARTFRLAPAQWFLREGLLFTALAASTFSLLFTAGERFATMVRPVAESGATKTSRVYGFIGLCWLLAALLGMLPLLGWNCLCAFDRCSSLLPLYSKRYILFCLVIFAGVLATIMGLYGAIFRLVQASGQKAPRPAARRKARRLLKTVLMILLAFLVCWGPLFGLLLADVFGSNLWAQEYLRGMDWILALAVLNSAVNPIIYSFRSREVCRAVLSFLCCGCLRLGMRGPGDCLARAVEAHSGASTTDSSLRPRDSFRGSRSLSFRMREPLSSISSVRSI
S1P4 antagonist: human S1P4 receptor antagonism | inhibition, % at 4.98 µM | actives 0.26% (n = 220,000) | S1P4-expressing cells, antagonist mode, reporter read-out | O95977; in the data active = inhibition above about 29%;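 note: 0% = wells stimulated with agonist and 100% = vehicle wells without agonist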
CHOP inhibitor: CHOP inhibition in unfolded protein response; CHO-K1 CHOP-promoter luciferase, tunicamycin-induced, 15-18 h; actives 3.8% (n = 220,000); inhibition, % at 10 µM;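 active = compounds that reduced the stress-induced luciferase reporter signal by more than about 70% of percent inhibition, limit read from the data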;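 note: 0% = tunicamycin plus vehicle and 100% = wells without tunicamycin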
Hsp70 activator: transcriptional activators of Hsp70; HeLa Hsp70 promoter luciferase reporter, luminescence; scaled: vehicle 0, proteasome-inhibitor control 100%; activation, % at 10 µM; actives 0.04% (n = 200,000); AID 1203;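 active = activation above the mean across all tested compounds plus 3 SD, cutoff set per campaign, cut at about 5.5% in these data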;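 note: 100% = MG132 at 30 µM as the positive control and 0% = DMSO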
S1P4 ag conf: confirmation of human S1P4 receptor agonists; shares compounds with S1P4 ag; S1P4 agonist cell-based reporter assay; activation, % at 4.98 µM; actives 7% (n = 740); AID 1523; in the data active = activation above about 12%;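 note: 0% = vehicle and 100% = full reference agonist response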
S1P1 ag: activates human S1P1, counter-screen for S1P4 agonists; AID 1563; S1P1 agonist cell-based assay, activation; activation, % at 4.98 µM; shares compounds with S1P4 ag; actives 4% (n = 740); in the data active = activation above about 21%;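 note: 0% = vehicle wells and 100% = reference agonist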
Starred values were filed as active, the others as inactive; nt = no result given. This is a sample that favours compounds with a hit; in the whole collection about 4.2% have one here.

SMILES	S1P4 ag	S1P4 antagonist	CHOP inhibitor	Hsp70 activator	S1P4 ag conf	S1P1 ag
Cc1oc(-c2cc(F)ccc2F)nc1CN1CCN(C)C(=O)[C@@H]1C	14.9*	-8.2	-2.2	-0.2	-1.0	-7.2
CN(Cc1cc(=O)n2ccsc2n1)C1CCCCC1	92.9*	0.1	7.1	-0.1	-1.6	2.7
Cc1cc(Cl)ccc1NC(=S)NCC(C)C	-3.3	9.0	0.4	-0.2	nt	nt
COc1ccc(OC(C)C(=O)Nc2ccccc2C(F)(F)F)cc1 (stereo unspecified)	86.0*	-12.3	-2.4	-0.1	-2.6	0.6
O=c1c2ccccc2nc(SCc2nc3ccccc3s2)n1CCCO	21.0*	-7.3	0.1	0.0	-1.1	-6.8
CCOC(=O)c1cc2ccc(OC(=O)c3ccco3)cc2oc1=O	148.6*	-155.5	-8.8	-0.4	83.8*	95.6*
COC(=O)CC1C(=O)NC2CCCCC2N1C(=O)c1ccccc1 (stereo unspecified)	-1.2	-7.5	-14.3	-0.5	nt	nt
CN1CCN(Cc2c(O)ccc3cc(Br)ccc23)CC1	32.1*	-2.9	-20.4	-0.5	-2.6	-4.8
CCOc1ccc(/C(O)=C/C(=O)C(=O)Nc2ccc(S(=O)(=O)NC(C)=O)cc2)cc1	12.3*	-14.6	2.9	-0.5	-1.5	-1.7
OC1CCCN(Cc2c3ccccc3cc3ccccc23)C1 (stereo unspecified)	14.8*	-10.9	21.6	-0.1	-0.2	2.6
O=C(CCc1ccccc1)Nc1nncs1	2.3	-0.3	2.4	0.2	nt	nt
Cc1cccc(C(=O)NNc2ncnc3c2cnn3C)c1	14.8*	-7.9	2.2	0.4	-1.5	2.7
NC(=O)CC(NC(=O)Cc1cccc2ccccc12)c1ccc(NCc2ccccn2)c([N+](=O)[O-])c1 (stereo unspecified)	nt	nt	17.9	nt	nt	nt
Cn1c(SCC(=O)c2ccc3c(c2)OCO3)nnc1C1COc2ccccc2O1 (stereo unspecified)	11.3*	5.2	14.0	0.0	61.5*	-0.9
CCOC(=O)c1[nH]c(C)c(C(=O)N2CCN(c3ccccc3OC)CC2)c1C	-2.1	-12.3	-5.9	-0.1	nt	nt
CCOC(=O)CCCCC(=O)c1[nH]c(=O)[nH]c1CSc1nc(C)cc(C)n1	2.4	-4.2	5.1	1.7	nt	nt
CC(=O)Nc1nc(C(=O)Nc2c(C)n[nH]c2C)cs1	14.1*	-23.1	12.7	-0.1	-1.6	2.1
Cc1cc(C)n(-c2nc3ccccc3nc2N2CCC(C)CC2)n1	0.6	-1.3	32.3	-0.2	nt	nt
Cc1ccc(-c2nnc(SCCC(=O)N3CCOCC3)o2)cc1	1.6	-23.8	26.1	-0.3	nt	nt
CCOC(=O)C1(N(CC)CC)Sc2cc(C)ccc2NC1=O (stereo unspecified)	1.0	4.4	nt	0.9	nt	nt
CCOCCCn1c(=NC(=O)c2cccs2)c(C#N)cc2c(=O)n3ccccc3nc21	15.0*	-29.9	-6.3	nt	4.4	30.4*
Cc1cc(CSC(=N)N)c(CSC(=N)N)cc1C	0.3	-4.1	9.1	nt	nt	nt
Cc1cc(=O)oc2cc3c(cc12)OCCN3	11.5*	-9.5	-1.5	-0.4	5.3	5.0
CC(=O)c1ccc(Oc2ccc(C(=O)c3ccc(C)c(C)c3)cc2[N+](=O)[O-])cc1	13.6*	10.8	53.6	-0.5	-1.6	-2.9
COC(=O)c1sccc1NC(=S)N1CCN(c2cccc(C)c2C)CC1	22.6*	-11.2	33.5	-0.1	-2.1	3.8
SMILES	S1P4 ag	S1P4 antagonist	CHOP inhibitor	Hsp70 activator	S1P4 ag conf	S1P1 ag
COc1ccc(N2CCCn3c2nc2c3c(=O)n(Cc3ccccc3)c(=O)n2C)c(OC)c1	1.3	-21.7	35.0	-0.1	nt	nt
Cc1ccc(P(C)(=O)c2ccc(C)cc2)cc1	0.5	-6.3	-4.2	-0.1	nt	nt
CCCCCc1ccc(OCCC[n+]2ccccc2)c(CCCCC)c1	-2.5	-42.2	9.4	nt	nt	nt
C(=C\c1nccc2c1[nH]c1ccccc12)/c1ccccc1	11.2*	0.6	3.9	nt	0.6	5.4
COc1cc(C(C)=O)ccc1OC(=O)c1cc2cccc(OC)c2oc1=O	13.6*	0.3	2.6	-0.5	-3.0	-5.0
CSc1ccc(NC(=O)Nc2cccn(Cc3ccccc3)c2=O)cc1	33.5*	-24.4	43.1	-0.3	-1.0	6.0
CCOC(=O)c1cnc2ccccc2c1Nc1ccc(C(=O)O)cc1	-2.8	6.3	-0.9	0.0	nt	nt
COc1cccc(-c2nc(CSCC(=O)N3CCc4ccccc43)c(C)o2)c1	-0.6	1.4	27.2	-0.5	nt	nt
CCOC(=O)c1ccc(NC(=O)N2CCN(Cc3cccc(F)c3)CC2)cc1	17.3*	7.2	34.7	-0.2	-1.6	1.7
CCOC(=O)C1CCN(c2ncnc3c2oc2ccc(Cl)cc23)CC1	186.9*	-1.4	41.7	-0.1	-2.3	-1.3
O=c1[nH]n2c(=O)c3c([nH]c2c1N=Nc1cccc(Cl)c1)CCCC3	1.1	-6.2	-6.8	-0.3	nt	nt
COc1ccc2nc(NC(C)=O)sc2c1	-0.2	2.5	-15.2	0.6	nt	nt
COc1ccc(OC)c(NC(=O)CSc2ncccc2C(=O)O)c1	-1.6	-0.7	-10.7	-0.2	nt	nt
c1ccc(CN2C3=NCCCN3c3ccccc32)cc1	0.3	-4.0	-4.8	-0.1	nt	nt
Cc1ccc(-n2ncc3c(=O)n(CC(=O)OCc4ccccc4)cnc32)cc1	16.9*	-27.8	-7.0	0.3	-1.8	-2.4
O=[N+]([O-])c1ccc(Sc2ccccc2)nc1	0.8	3.3	18.6	-0.3	nt	nt
C=C(C)c1cccc(C(C)(C)NC(=O)Nc2ccc(C)cn2)c1	0.1	10.9	48.7	0.0	nt	nt
O=C(O)c1ccc(N2C(=O)/C(=C/C=C/c3ccccc3)SC2=S)cc1	15.2*	-0.4	-5.4	-0.2	-2.3	0.0
O=C(Nc1ccc2c(c1)OCO2)N1CCCC1	45.6*	-1.5	-7.7	-0.2	-2.2	3.4
O=[N+]([O-])c1ccccc1N/N=C/c1cccc(O)c1O	12.7*	-10.4	71.0*	nt	-2.6	1.7
C/C(=N\NC(=O)CC#N)c1cc2ccc(O)cc2oc1=O	56.8*	-54.4	6.7	-0.1	-1.4	-1.0
O=C(Cn1c(=O)n(-c2ccc(F)cc2)c(=O)c2sccc21)NC1CCCCC1	0.4	-2.9	-5.9	-0.3	nt	nt
N/C(=N\c1nc2ccccc2o1)NC(=O)c1ccccc1F	0.2	-3.7	23.6	0.0	nt	nt
NS(=O)(=O)c1ccc(N2N=C(c3ccc(Br)cc3)CC2c2ccc(F)cc2)cc1 (stereo unspecified)	24.0*	-22.8	62.8	-0.4	42.5*	112.1*
CCCC(c1nnnn1Cc1cccs1)N1CCN(c2nc3ccccc3s2)CC1 (stereo unspecified)	7.6	-12.5	49.3	-0.1	nt	nt
NC(=O)c1c(NC(=O)c2ccccc2)sc2c1CCc1ccccc1-2	-2.5	-13.9	-26.6	-0.1	nt	nt
Nc1nc(N2CCOCC2)nc2ccccc12	21.6*	-0.3	0.4	0.1	-1.3	-7.2

Screening data deposited in PubChem by several laboratories.
